# Results from ChEMBL document CHEMBL3988442, “University of Dundee, Small-Polar-MMV Screening Library” (2021).
# Hit rate of the full screen: of about 38,000 compounds, about 1,200 (3.2%) showed an effect of 50% or more. The median lay at about -58%. This is one part of a sample in which strong results are shown more often than they occur.
# Test system: Plasmodium falciparum
# Assay: Calibr Malaria Delayed Death Assay SOP
# Format: functional, organism-based
# Set-up: scale not given: in the data most compounds retested in dose-response had high values
# Conditions: concentration 4.99e-06 (unit not given; other assays of the set use mol/L)
row,Structure (SMILES),Percent Effect
1,Cn1cnc(S(=O)(=O)NCCCN2CCCCCC2)c1Cl,-99.75%
2,O=C(O)C(F)(F)F.c1ccc(N2CCCC3(CCN(Cc4cccs4)C3)C2)nc1 (centres undefined),72.7%
3,O=C(Nc1cccc(OCC(F)F)n1)c1ccncc1F,-156.1%
4,CCC(=O)N1CCC2(CC1)C(=O)N(C)CCN2Cc1csc(C)n1.O=C(O)C(F)(F)F,-46.93%
5,O=C(c1ccc(F)c(F)c1)N1CCC[C@]2(C[C@@H](OCC3CC3)CO2)C1,-0.7044%
6,CC(C)Nc1nc2c(s1)C(=O)CN(C(=O)NCc1ccccc1)C2,-132.7%
7,O=C(C1CC2(CCNCC2)CN1)N1CCN(c2ccccc2)CC1 (centres undefined),-125.3%
8,COc1nn(C)cc1-c1nnc(SCc2cccnc2)n1C,-46.9%
9,O=C(CNC(=O)C1CC1)Nc1c(F)cccc1Oc1ccccc1,-53.44%
10,Cc1cccc(CN2C(=O)CO[C@@H]3CN(Cc4cnn(C)c4)C[C@H]32)c1.O=C(O)C(F)(F)F.O=C(O)C(F)(F)F,-89.5%
11,Cc1nc(C)n(C2CCCN(C(=O)CCc3ccccn3)C2)n1 (centres undefined),-132.7%
12,CCC(=O)N1CC[C@H]2[C@H](C[C@@H](Cn3cccn3)N2c2nccs2)C1.O=C(O)C(F)(F)F.O=C(O)C(F)(F)F,-17.69%
13,Cc1ccc(C(=O)N2CCc3nc4c(C)csc4c(=O)n3CC2)cn1,-115%
14,CN(C)c1ncccc1NC(=O)C1CN(Cc2ccccc2)CCO1 (centres undefined),-7.192%
15,CC[C@H]1CN2CC[C@H]1C[C@@H]2CNCc1cccc(C#N)c1,34.74%
16,Cc1nn(C)c2nc(NCCCN3CCCC(CO)C3)sc12 (centres undefined),-120%
17,Cc1nn(C)cc1-c1ccnc(N2CCCN(CC(C)C)CC2)n1,-23.38%
18,CC1CCCN(c2ncc(C(=O)NCc3ccc(F)c(Cl)c3)c(N)n2)C1 (centres undefined),-82.32%
19,CCOc1cncc(N2CCN(c3ccccc3F)CC2)n1,-93.07%
20,COCCn1cc(CC(=O)Nc2cc(C)n(C)n2)c2ccccc21,-50.35%
21,O=C(CCCNCc1ccc(Cl)c2cccnc12)NC1CC1,8.752%
22,Cc1cc(C[C@@H]2COC[C@@H]2NC(=O)Cn2c(=O)oc3ccccc32)on1,-110.9%
23,CN(C)C(C)(C)CNC(=O)C(C)(C)c1ccccc1F,51.42%
24,CCCn1cc(NC(=O)c2ccncc2)ccc1=O,-98.41%
25,O=S(=O)(Cc1ccccc1Cl)NCCCN1CCCC1,78.29%
26,CN(C)Cc1nc(-n2cnc(C(=O)NC3CCCC3)c2)n2ccccc12,8.682%
27,CN1CCCC1c1ccc(C(=O)Nc2c3c(nn2C)CCC3)s1 (centres undefined),-68.39%

row,Structure (SMILES),Percent Effect
1,O=C1CC(CNc2cncc(Cl)n2)c2ccccc2N1 (centres undefined),64.58%
2,O=C1NCC2(CCCN(C(=O)c3c[nH]nc3C3CCCCC3)C2)O1 (centres undefined),-117.3%
3,CN1CCO[C@@H]2CN(S(=O)(=O)c3ccc(F)cc3)CC[C@@H]2C1.O=C(O)C(F)(F)F,61.54%
4,CN(C)c1no[n+]([O-])c1-c1ccccc1,-137.1%
5,CCOC(C)C(=O)Nc1ccnn1-c1ccccc1C (centres undefined),-113.5%
6,CCC(Nc1nc(CCN)nc2ccccc12)c1cc(C)ccn1 (centres undefined),-26.25%
7,O=C(c1ccc(F)cc1)N1CCOC(c2nc(-c3ncccn3)no2)C1 (centres undefined),-155.2%
8,Cc1ccccc1-c1cc(NC(=O)CC(C)C)n(CCO)n1,-65.33%
9,c1cc(CN2CCOCC3(CCN(C4CCOCC4)C3)C2)ccn1 (centres undefined),-42.35%
10,COCC1CCN(S(=O)(=O)NCC2COc3ccccc3C2)CC1 (centres undefined),-101%
11,COc1ccc(F)cc1CN1CCCC(c2cc(C(N)=O)[nH]n2)C1 (centres undefined),-17.41%
12,O=C(c1cccnc1)N1CCC2(CC1)CN(c1ccccn1)CCO2,-57.82%
13,Cc1cccc(CN2CCc3ncnc(N4CCN(C)CC4)c3CC2)n1.O=C(O)C(F)(F)F.O=C(O)C(F)(F)F,-236.1%
14,CCN1CCCC(CNC(=O)CCc2ccc(OC)c(F)c2)C1 (centres undefined),-76.38%
15,Cc1csc(CN(C)C(C)C(=O)N2CCc3ccccc3C2)n1 (centres undefined),-122.6%
16,CC(C)NC(=O)CSc1nc2c(cnn2CCO)c(=O)[nH]1,-19.17%
17,Cc1nc(N2CCCC2)nc2c1CCN(C(=O)N(C)C)CC2,-58.26%
18,Cc1cc(CNCC2(O)CCOCC2)ccc1Br,44%
19,Cc1cc(N2CCC(c3ncc[nH]3)CC2)c2ccccc2n1,61.5%
20,COCc1ncc(CN2CCC(Oc3ccc(OC)cc3)CC2)cn1,-166.1%
21,Cc1nn(C)cc1-c1cc(C(F)(F)F)nc(NC2CCN(C)CC2)n1,-72.67%
22,CCc1nc(C)c(C(=O)N[C@@H]2c3ccccc3C[C@@H]2O)o1,-65.76%
23,CCn1cnc2c(cnn2-c2cccc(C)c2C)c1=O,-109.7%
24,Cc1cc(C)cc(CN2CCN(Cc3cc(C#N)n(C)c3)CC2=O)c1,14.32%
25,Cl.N#Cc1ccc(CNCC2(c3ccccc3)CCOCC2)cc1,82.55%
26,Cc1cc(F)c(S(=O)(=O)Nc2ccn(CCC#N)n2)cc1F,-82.35%
27,NCC1CCN(c2nc(C3CCCC3)nc3c2CCNCC3)C1 (centres undefined),93.21%
